# PubChem BioAssay (NCI)
# This is part of a sample that, as a whole, favours compounds with a hit. Of some 83,000 tested, about 20% had one in any assay.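 Single-dose data. Exposure time 48 hours. Values below 10 considered active.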 A number with no mark means an inactive call. The source made the active and inactive calls.
# System: UO-31 renal
# Test: NCI-60 one-dose screen, 48 h (100 = growth as untreated, 0 = no growth, -100 = all killed)
# Details: 10 µM unless noted
# Protocol: Growth inhibition of the UO-31 human tumor cell line is measured as a screen for anti-cancer activity. Cells are grown in 96 well plates and exposed to the test compound for 48 hours. Compounds are tested at a single concentration, which is 10^-5 M for most compounds. The reported endpoint is percent growth (GI% or GIPRCNT), where numbers from 0 - 100% represent growth inhibition, and numbers from -100% - 0 represent cell death. For example, a value of 40 represents 60% growth inhibition. A value of 0 means no net growth occurred over the course of the experiment. A value of -40 indicates 40% of cells at the beginning of the experiment died by the end of the experiment. A value of -100 means all cells are dead at the end of the experiment.
# NCI-60 Human Tumor Cell Lines Screen was performed using the standard one-dose NCI protocol, which is described in more detail at https://dtp.cancer.gov/discovery_development/nci-60/default.htm.
# Compounds with GIPRCNT values below 10 were considered active. Activity score was based on GIPRCNT using the following formula: […]
# Score is 0 for GIPRCNT values of 100 or above, 50 for GIPRCNT values of 0, and 100 for GIPRCNT values of -100.
row,Structure (SMILES),growth
1,C[C@H]1[C@H]2[C@H]3CC[C@@H]4[C@@]5(C)CC[C@H](O)C(C)(C)[C@@H]5CC[C@@]4(C)[C@]3(C)CC[C@]23CO[C@]1(C)[C@@H](C(=O)/C=C\c1cccnc1)C3,58.7%
2,Cc1cccc2c3c(sc12)C(c1ccc(Cl)cc1)C(C#N)=C(N)O3 (stereo not given),39%
3,CCOC(=O)c1cn2ncnc(Oc3ccc(NC(=O)NCCN(C)C)c(Cl)c3)c2c1C,62.1%
4,CCN(CC)CCNc1nc2ccccc2c2c(=O)c3cc(Cl)ccc3sc12,43.7%
5,Cc1ccc(C(=O)NCCNc2nccc(-c3c(-c4cccc(F)c4)nc4sccn34)n2)cc1,23%
6,COc1ccc(OC)c(/C=C/c2nnc(Nc3ccccc3)o2)c1,94.5%
7,COc1cc2oc(-c3ccc(O)cc3)cc(=O)c2c(O)c1-c1c(OC)cc(O)c2c(=O)cc(-c3ccc(O)cc3)oc12,14.6%
8,Cc1nc2ccccc2c(/C=C/c2ccccc2)c1C(=O)/C=C/c1ccc(C(F)(F)F)cc1,-96.9% (active)
9,CCOC(=O)Cn1c(=O)c2c(c3ccccc3n2C)n2nnc(-c3ccccc3)c12,74.9%
10,CCCCn1c(-c2ccc(-c3nc(-c4ccc(Cl)cc4)no3)cc2)nc(-c2ccccc2)c1-c1ccccc1,-5.33% (active)
11,CC(=O)OC[C@H]1OC(Sc2sc(C(=O)c3ccc(C)cc3)c(N)c2-c2nc3ccccc3s2)[C@H](OC(C)=O)[C@@H](OC(C)=O)[C@@H]1OC(C)=O (stereo not given in full),25.7%
12,CCc1cccc2c3c(sc12)C(c1ccc(Cl)cc1)C(C#N)=C(N)O3 (stereo not given),38.2%
13,Cc1nc(/N=C(\N)NC(=O)Nc2ccccc2Cl)sc1C,58.1%
14,CN(C)CCN1CCN(c2ncccc2C2Nc3ccccc3-n3cccc32)CC1 (stereo not given),77.8%
15,COc1ccc(OC)c(/C=C/C(=O)N/N=C/c2ccc(Cl)cc2)c1,30.1%
16,Cn1cc(-c2cc3ncnc(Nc4ccc(CC(=O)Nc5cc(C(C)(C)C)nn5C)cc4)c3s2)cn1,28.8%
17,COc1cccc(/C=C2\C=C(c3ccccc3)N(Cc3ccccc3)C2=O)c1,41.2%
18,CCCCn1c(=O)c(-c2cc(-c3ccc(Cl)cc3)nc(-c3ccc(Cl)cc3)c2)cc2cc(C)ccc21,86.2%
19,COC(=O)C(Cc1ccccc1)NC(=O)NC(=O)NC(=O)CI (stereo not given),34.7%
20,Cc1ccc(C(=O)N/N=C/c2cccc([N+](=O)[O-])c2)cn1,76.6%

row,Structure (SMILES),growth
1,COc1ccc(CNC(=O)[C@H](O)[C@@H](N)Cc2ccccc2)cc1,92%
2,COc1ccc2sc3c(NCCCNCCO)nc4ccccc4c3c(=O)c2c1,46.4%
3,CN1CCN(c2ccc(-c3ccc4ncc(C#N)c(Nc5ccc(F)c(Cl)c5)c4c3)cc2)CC1,30.4%
4,Cc1ccc(/C=C(\C#N)n2nc3cccc(F)c3n2)cc1,72.3%
5,COc1cccc2nc3n(c12)C(c1c(F)cccc1F)SC3 (stereo not given),77.6%
6,COc1ccc(/C=C/c2c(C(=O)/C=C/c3ccc(C(F)(F)F)cc3)c(C)nc3ccccc23)cc1,-87.7% (active)
7,CC(=O)Oc1ccccc1C(=O)N=C1[Se]CCCN1C(=O)c1ccccc1OC(C)=O,-55.8% (active)
8,FC(F)(F)c1cc(Nc2ccc3c(OCCCN4CCOCC4)cccc3n2)ccc1Cl,51%
9,COc1cccc(-c2nc(-c3ccc(NC(=O)OC(C)C)cc3)[nH]c2-c2ccnc(Br)c2)c1,9.01% (active)
10,CC1=C(SCCC(=O)OC(C[Se]C2=C(C)C(=O)c3ccccc3C2=O)C(=O)NC(C)(C)C)C(=O)c2ccccc2C1=O (stereo not given),-41.2% (active)
11,Brc1ccc2[nH]cc(-c3nc(-c4c[nH]c5ccncc45)cs3)c2c1,-83.9% (active)
12,COc1ccc(-c2csc(NC(=O)N3CCN(c4cc5c(cc4F)c(=O)c(C(=O)O)cn5C4CC4)CC3)n2)cc1,1.86% (active)
13,Nc1cc2c(cc1Br)-c1cc(Cl)ccc1C2=O,67.1%
14,CN1CCN(c2ccc(-c3cc4c(Nc5ccc(F)c(Cl)c5)ncnn4c3)cc2)CC1,82.7%
15,COc1cc(Nc2nc(NCCN)nc3cc[nH]c(=O)c23)cc(OC)c1,112%
16,CNc1nc2c(s1)C(c1cc(F)ccc1F)CC(=O)N2 (stereo not given),63.9%
17,O=CN1N=C(c2ccc(Nc3ccnc4cc(Cl)ccc34)cc2)CC1c1ccccc1 (stereo not given),24.1%
18,c1ccc(OCc2nnc(-c3ccc(Oc4ccccc4)cc3)o2)cc1,81.7%
19,NS(=O)(=O)c1ccc(-n2nc(-c3ccc(Cl)cc3)c3ccccc3c2=O)cc1,52.6%
20,COc1ccc(/C=C2\Oc3cc(OCCN4CCC(Cc5ccccc5)CC4)ccc3C2=O)cc1OC,51.9%
